Hit rate of the full screen: of about 1,400 compounds, about 560 (40%) were called active.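 The calls were made as follows: active = mean inhibition over duplicate tests at 10 µM above 50%; inactive = the rest.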 The set was probably picked from earlier hits. The list shows a part of the results.
assay: ASC/caspase-1 reporter retest in S. cerevisiae at one dose, specificity check for NALP1 project (AID 488857); conditions: S. cerevisiae ASC/Caspase-1, beta-galactosidase luminescence, 24 h; at 10 µM; hits give high values

SMILES | inhibition
CC1CC1C(=O)Nc1nc(-c2ccccc2)cs1 (configuration not stated) | 68.5% (active)
COc1ccc(C(=O)Cn2c(C(=O)/C=C/c3ccccc3)nc3ccccc32)cc1 | 39% (inactive)
C/C(=N\NC(=O)c1csc(C)c1C)c1ccc(Cl)s1 | 59.2% (active)
COc1ccc(C(=O)c2c(C(F)(F)F)oc3c2C(=O)c2ccccc2C3=O)cc1 | 20.5% (inactive)
COc1ccccc1OCC(=O)NCCSCc1ccccc1Cl | 65.5% (active)
CCSc1nnc(-c2cnn(-c3ccccc3)c2-n2cccc2)n1C | 34.5% (inactive)
COc1ccc2cnn(-c3ccc(C)cc3)c(=O)c2c1OC | 44% (inactive)
O=C1S/C(=C\c2ccc(N3CCOCC3)o2)C(=O)N1c1ccccc1 | 56.8% (active)
COc1ccc(S(=O)(=O)N(CC(=O)N2CCOCC2)Cc2ccccc2)cc1C | 40.5% (inactive)
COc1ccccc1/C=N\N=C(\N)c1ccccn1 | 48.5% (inactive)
Cc1cc(C)c(NC(=O)/C(=C/c2ccccc2)c2ccccc2)c(C)c1 | 31.6% (inactive)
CCN1/C(=C/c2ccc3cc(C)ccc3[n+]2CC)Sc2ccccc21 | 100% (active)
CC1CCN(C(=O)/C=C/c2ccc(C(C)(C)C)cc2)CC1 | 63.4% (active)
Cc1ccc(CSCCNC(=O)CSCc2ccc([N+](=O)[O-])cc2)cc1 | 68.6% (active)
CC(C)NCCOCCOc1ccc(Cl)cc1Br | 39.3% (inactive)
Cc1ccccc1N=C/C=C1\N(C)c2ccccc2C1(C)C | 42.5% (inactive)
COc1ccc(CNC(=O)CCNS(=O)(=O)c2ccc(C)cc2)cc1 | 43.1% (inactive)
COc1ccc(/C=C2\SC(N3CCc4ccccc4C3)=NC2=O)cc1 | 76.5% (active)
O=C(Nc1cccc(F)c1)c1ccc(CSc2ccccc2)o1 | 37.5% (inactive)
CN(C)CCCN(C(=O)c1ccc2c(c1)CCCC2)c1nc2ccc(Cl)cc2s1 | 63.9% (active)
COc1ccc(/C=N/NC(=O)c2csc(-n3nc(C)cc3C(F)(F)F)n2)cc1 | 36.5% (inactive)
N#Cc1cnn(-c2ncnc3sc4c(c23)CCCC4)c1N | 37.2% (inactive)
C=CCNCCOc1ccc(C(C)(C)c2ccccc2)cc1 | 56.8% (active)

SMILES | inhibition
O=C(c1ccc(Br)o1)N(c1ccccn1)C1CCCCC1 | 33.8% (inactive)
CCCc1nc2ccc(NC(=O)c3ccco3)cc2c(=O)n1Cc1ccccc1Cl | 40.2% (inactive)
N#C/C(=C/c1cccs1)c1nc2ccccc2[nH]1 | 98.2% (active)
O=C(/C=C/c1c[nH]c2ccccc12)c1ccccc1 | 86.5% (active)
N#Cc1ccc(NC(=O)Nc2ccc(Cl)cc2)cc1 | 96.4% (active)
CCCOc1ccc(OCCSc2ncccn2)cc1 | 50.8% (active)
CC1(C)COC(/C=C/c2ccc([N+](=O)[O-])cc2)=N1 | 83.1% (active)
CC(=O)N(C1=C(Cl)C(=O)c2ccccc2C1=O)C1CCCCC1 | 50.3% (active)
c1ccc2sc(Sc3ncnc4sccc34)nc2c1 | 44.6% (inactive)
CCn1ncc([N+](=O)[O-])c1C(=O)Nc1ccc(C(=O)N2CCCCC2)cc1 | 43.9% (inactive)
CSCc1ccc(C(=O)Nc2cc(C)cc(C)c2)cc1 | 82.3% (active)
O=C(CN1C(=O)C2C3C=CC(C3)C2C1=O)NCCc1ccccc1 (configuration not stated) | 23.8% (inactive)
CC1CCCN(CCC(=O)c2ccc(Br)cc2)C1 (configuration not stated) | 45.8% (inactive)
C=CCCCCc1nc2ccccc2c(=O)n1N | 36.1% (inactive)
COC(=O)c1ccccc1NC(=O)C1CCN(C(=O)c2cc(OC)cc(OC)c2)CC1 | 34.1% (inactive)
O=C(Cc1ccc([N+](=O)[O-])cc1)c1ccc(O)cc1O | 49.1% (inactive)
O=C(c1ccco1)N1CCN(Cc2cn[nH]c2-c2cccc3ccccc23)CC1 | 26% (inactive)
CCCCCCCCCCCCCCCC[n+]1cccc(C(=O)N(CC)CC)c1 | 93.2% (active)
CN1CCc2cccc3c2[C@H]1Cc1ccc(O)c(O)c1-3 | 50.5% (active)
COc1ccc(NC(=S)N(C(C)C)C2CCN(C(C)C)CC2)cc1Cl | 25.9% (inactive)
CCOC(=O)c1cc([N+](=O)[O-])c([N+](=O)[O-])cc1NC(C)=O | 22.4% (inactive)
CC1(C)CCSC(/C=C/c2ccccc2)=N1 | 92% (active)
CCOc1ccc(C(=O)C(CCC(CN(C)C)C(=O)c2ccc(OCC)cc2)CN(C)C)cc1 (configuration not stated) | 63.5% (active)

SMILES | inhibition
COc1cc2c(cc1NC(=S)Nc1ccccc1C)oc1ccccc12 | 45.5% (inactive)
COCCN(CCOC)c1ncnc2c1cnn2-c1ccc(Cl)cc1 | 69.3% (active)
O=c1cc(-c2ccccc2)[nH]c2nc3ccccc3n12 | 44.1% (inactive)
Cc1[nH][nH]c(=O)c1C(c1ccc(-c2ccc(Cl)c(Cl)c2)o1)c1c(C)[nH][nH]c1=O | 39.9% (inactive)
Cn1nc(NC(=O)C(C)(C)C)c2c(F)cccc21 | 23.4% (inactive)
COCc1cc(=O)[nH]c(/N=C(\N)Nc2cccc(C)c2)n1 | 25.1% (inactive)
O=[N+]([O-])c1cc2oc3c(c2c(C=NCc2ccccc2)c1O)CCCC3 | 42.5% (inactive)
CCc1cccc(C)c1NC(=S)NCCc1c(C)[nH]c2ccc(C)cc12 | 44.8% (inactive)
COc1ccccc1OCC(=O)NCCSCc1cccc(Cl)c1 | 61.4% (active)
Fc1ccccc1-c1ccc(/C=N/Nc2nc3ccccc3[nH]2)o1 | 70% (active)
COc1ccc2c(c1)NC(=O)CC(c1ccccc1)=N2 | 43.8% (inactive)
CCOC(=O)C(C(=O)OCC)C(C(=O)OCC)N1CCOCC1 (configuration not stated) | 53.2% (active)
O=C(O)c1ccccc1SC1CC(=O)N(c2ccccc2)C1=O (configuration not stated) | 34.5% (inactive)
COC(=O)/C=C/C(=O)Nc1cccc(C(F)(F)F)c1 | 60.1% (active)
S=C(NCCCc1ccccc1)Nc1ccc(Cl)cc1 | 95.5% (active)
O=S(=O)(Cc1cc(Sc2ccccc2)nc(-c2ccccc2)n1)c1ccccc1 | 33.7% (inactive)
Cc1ccc(CN(C(=O)CNC(=O)c2cccs2)C(C(=O)NCC2CCCO2)c2ccccc2)cc1 (configuration not stated) | 38.1% (inactive)
CC1CCCCN1S(=O)(=O)c1cnc(Cl)c(Br)c1 (configuration not stated) | 59.8% (active)
CC(C)NC(=O)/C(C#N)=C/c1cccc(NC(=O)c2ccccc2Cl)c1 | 63.5% (active)
COC(=O)/C(=N/Nc1ccc(C)cc1)N1CCCc2ccccc21 | 40.6% (inactive)
C=CCNC(=O)/C(C#N)=C/c1c(C)nn(-c2ccccc2)c1Cl | 69.8% (active)
